# Compound activity: PubChem BioAssay, National Center for Advancing Translational Sciences (NCATS)
# ELG1 DNA repair: qHTS screen for small molecules that inhibit ELG1-dependent DNA repair in human embryonic kidney (HEK293T) cells expressing luciferase-tagged ELG1; Potency, µM (top dose mostly 46.1 µM), inactives show at the highest dose activity change, negative = inhibition, usual class: inhibitors; 330,000 tested, 2.3% active; HEK293T ELG1-luciferase reporter, luminescence, 16 h; DNA damage induced by 5-fluorouridine; note: nearly all actives have a fitted effect of over 55% in size
#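 Cells (2,000 per well) received 5-fluorouridine plus test compound or DMSO and were incubated 16 hr at 37 °C, 5% CO2. Luciferase activity was read by luminescence 30 min after ONE-Glo addition; signal suppression marked inhibition of damage-induced ELG1 function.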
# TDP1 cell CPT: qHTS for Inhibitors of human tyrosyl-DNA phosphodiesterase 1 (TDP1): qHTS in cells in presence of CPT | chicken DT40 Tdp1-/-;hTDP1 cells + 20 nM CPT, ATP luminescence, 48 h | Potency, µM (top dose mostly 46.2 µM), inactives show at the highest dose activity change, negative = growth inhibition, most hits filed as inhibitors | 420,000 tested, 12% active | AID 686979, 2013; note: nearly all actives have a fitted effect of over 55% in size
#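 Cell growth measured by CellTiter-Glo luminescence after a minimum 48 h, 37 C compound exposure with 20 nM CPT in Tdp1-knockout DT40 cells stably expressing hTDP1, seeded 400/well; qHTS titration format.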
# RORg inh: qHTS for inhibitors of ROR gamma transcriptional activity; AID 2551, 2010; Potency, µM (titrated, usually from 53.6 µM), without a hit: top-dose activity change, negative = inhibition, actives largely listed as inhibitors; Drosophila S2 Gal4-RORgamma UAS-luciferase reporter, 20 h; 310,000 tested, 5.4% active; Nuclear receptor ROR-gamma (Mus musculus), P51450; note: nearly all actives have a fitted effect of over 60% in size
#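 ROR gamma transcriptional activity was tracked as Gal4-UAS luciferase output in stably transfected Drosophila Schneider cells, with compound added 1 hr before 700 uM copper sulfate induction and a 20 hr ambient-temperature incubation.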
# TDP1 cell noCPT: qHTS for Inhibitors of human tyrosyl-DNA phosphodiesterase 1 (TDP1): qHTS in cells in absence of CPT; DT40 Tdp1-/- hTDP1 cells, no CPT, ATP luminescence, 48 h; 420,000 tested, 15% active; Potency, µM (titrated, usually from 46.2 µM), for the others: at the highest dose activity change, negative = growth inhibition, hits mostly inhibitors; note: nearly all actives have a fitted effect of over 55% in size
#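 Camptothecin absent (DMSO only). Human TDP1-complemented DT40 knockout cells, 400 cells/well, 37 °C for minimum 48 hr; ATP measured via CellTiter-Glo, 30 min dark incubation, luminescence.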
# ALOX12 inh: Primary qHTS assay for inhibitors of human arachidonate 12S-lipoxygenase (ALOX12): Round 2 | Polyunsaturated fatty acid lipoxygenase ALOX12 (Homo sapiens), P18054 | purified 12hLO, xylenol orange hydroperoxide absorbance | Potency, µM (doses to about 108 µM), inactives show at the top dose activity change, negative = inhibition, usual class: inhibitors | 580,000 tested, 1.1% active | AID 1671190, 2021
# Target sequence (P18054 whole entry, looked up): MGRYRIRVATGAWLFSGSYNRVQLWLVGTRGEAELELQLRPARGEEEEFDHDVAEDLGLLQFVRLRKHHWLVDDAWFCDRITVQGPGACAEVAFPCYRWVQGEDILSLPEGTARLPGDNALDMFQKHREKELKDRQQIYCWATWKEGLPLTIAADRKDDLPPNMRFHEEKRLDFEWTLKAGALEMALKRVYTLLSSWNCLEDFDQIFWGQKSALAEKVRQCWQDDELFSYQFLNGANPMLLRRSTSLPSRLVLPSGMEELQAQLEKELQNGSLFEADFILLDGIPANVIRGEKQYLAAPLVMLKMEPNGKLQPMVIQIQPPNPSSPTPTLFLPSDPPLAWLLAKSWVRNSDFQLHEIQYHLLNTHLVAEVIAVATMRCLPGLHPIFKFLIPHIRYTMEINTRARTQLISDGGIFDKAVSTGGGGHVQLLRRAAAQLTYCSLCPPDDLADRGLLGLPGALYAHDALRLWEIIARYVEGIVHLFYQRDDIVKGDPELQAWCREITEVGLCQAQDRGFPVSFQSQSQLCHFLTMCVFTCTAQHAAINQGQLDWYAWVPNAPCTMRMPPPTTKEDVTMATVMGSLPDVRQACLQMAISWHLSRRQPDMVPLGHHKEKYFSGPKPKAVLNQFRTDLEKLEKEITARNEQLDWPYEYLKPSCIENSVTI
#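 Purified human 12hLO at 150 nM in 25 mM Hepes, 0.01% Triton X-100, pH 7.0, preincubated 15 min at room temperature with compound. Reaction started with 40 uM arachidonic acid, 30 min at room temperature. Hydroperoxide measured by Fe-xylenol orange, 573/405 nm absorbance ratio.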
# Gal4-VP16 FLuc: VP16 counterscreen qHTS for inhibitors of ROR gamma transcriptional activity | Potency, µM (highest dose often 53.6 µM), inactives show at the highest dose activity, negative = inhibition, hits mostly inhibitors | 310,000 tested, 3.5% active | Drosophila S2 Gal4-VP16 UAS-luciferase, luminescence, 20 h;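 note: Gal4-VP16 expression switched on by copper sulfate through the metallothionein promoter; nearly all actives have a fitted effect of over 50% in size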
# An asterisk follows results filed as active; ? = inconclusive; · = no result given; ! = not active in a repeat; [ ] = remark or other dose. The list is not random: actives were taken first. Their share in the collection is about 15%. Calls come from the whole dose curve; as a rule, active = well fitted curve in the direction sought with a large enough effect; inconclusive = small, poorly fitted or top-dose-only effect, or another doubt; inactive = no such curve, though single readings can be large; an effect the other way counts as inactive or inconclusive. % is set by controls: 0 for no effect and ±100 for the full control effect; potency is the fitted concentration of half-maximal effect.
SMILES,ELG1 DNA repair,TDP1 cell CPT,RORg inh,TDP1 cell noCPT,ALOX12 inh,Gal4-VP16 FLuc
Cc1nc(SCc2ccc(F)cc2)c2oc3ccccc3c2n1,?,-2%,-4%,-8%,?,-5%
CC(C)CSc1oc(-c2ccco2)nc1S(=O)(=O)c1ccccc1,1%,?,4%,26µM*,?,30%
COc1ccc(N2CCN(CC(=O)Nc3ccccc3C(=O)NC(C)c3ccccc3)CC2)cc1 (configuration not stated),·,?,·,21µM*,0%,·
Cc1ccc(/C=C/C(=O)Nc2ccccc2C(N)=O)o1,·,?,·,10µM*,-25%,·
COc1ccc(CCNC(=S)NC(=O)c2c(-c3ccccc3Cl)noc2C)cc1OC,-16%,?,8.9µM*,?,-23%,?
Cc1ccc(C)c(S(=O)(=O)NCCc2coc(-c3ccccc3)n2)c1,·,·,·,·,7%,·
COc1ccc(NC(=O)Nc2ccc3c(c2)CCC3)cc1OC,21%,1%,9%,0%,-1%,-1%[10 µM]
Cc1cc(=O)oc2c(C)c(OCC(=O)NCCN(C)C)ccc12,·,·,·,·,4%,·
NSc1nc(N)c2nc(-c3ccccc3)c(-c3ccccc3)nc2n1,2%,?,?,26µM*,?,11%
COc1cccc(Cn2c3ccc(NC(=O)CC(C)C(F)(F)F)cc3c(=O)n2C)c1 (configuration not stated),·,?,·,?,-16%,·
Fc1ccc(CNc2nc(-c3ccccc3)cc(C(F)(F)F)n2)cc1,·,21µM*,·,?,-16%,·
Cc1ccsc1CN1CCC(C2CCN(S(C)(=O)=O)CC2)C1 (configuration not stated),·,·,·,·,89%,·
COc1ccccc1-c1ccc(/C=C2/C=C(C)OC2=O)o1,9%,13µM*,19%,10µM*,?,?
Cc1ccc(S(=O)(=O)NCc2ccncc2)cc1C(=O)NCC(C)C,-21%,15µM*,20%,?,-23%,-10%
Cc1ccccc1OCCOC(=O)CCC(=O)c1ccc(F)cc1,·,·,·,·,-5%,·
Brc1cccc(/C=N/Nc2cccc3cccnc23)c1,·,·,·,·,-17%,·
CC1(C)Cc2c(cnn2-c2ccccc2)C(=O)/C1=N\NC(=O)c1ccncc1,·,18µM*,·,?,0%,·
O=C(c1cccc2c1CCN2C(=O)C1CC1)N1CCCCC1,·,·,·,·,21%,·
Cc1nc(C)c(C(=O)N2CCC(Oc3ccc(-c4noc(-c5ccccc5)n4)cc3)C2)s1 (configuration not stated),·,·,·,·,-7%,·
COc1ccc(C(=O)/C=C(\N)C(F)(F)F)c(O)c1,13%,-23%,16%,-17%,40µM*,16%
COc1ccccc1CN(Cc1ccco1)c1cnc(S(C)(=O)=O)nc1C(=O)Nc1ccccc1,·,·,·,·,34%,·
O=[N+]([O-])c1ccc(N/N=C/c2cccnc2)cc1,18%,5.8µM*,?,6.5µM*,?,5%
O=C(NCCC(=O)N(CCc1ccccc1)Cc1ccccc1)c1ccc(Br)cc1,-19%,?,·,26µM*,-8%,·
O=S(=O)(NC(=S)NC1CCCCC1)c1ccccc1,13%,-4%,4.5µM*,1%,?,?
Nc1nc(N)c2c(OCc3ccc(C(F)(F)F)cc3)cccc2n1,·,5µM*,·,3.2µM*,·,·
SMILES,ELG1 DNA repair,TDP1 cell CPT,RORg inh,TDP1 cell noCPT,ALOX12 inh,Gal4-VP16 FLuc
CC(=O)OC1CC2C(C)(C)C(O)CC[C@@]2(C)C2CC[C@@]3(C)C(c4ccoc4)OC(=O)C4O[C@@]43[C@]12C (some centres not stated),·,?,-20%,18µM*,·,-29%
CCN1CCCC1CNC(=O)c1cnn(-c2nccc(-c3ccco3)n2)c1C1CC1 (configuration not stated),·,5%,·,3%,2%,·
CCOC(=O)C(=CNc1cc(C(F)(F)F)ccc1N1CCOCC1)C(=O)OCC,?,?,21%,16µM*,-29%,5%
C=C1c2ccccc2O[C@H](C(=O)OCC)[C@@H]1C1CCCCC1,2%,?,·,?,20µM*,·
O=C(Nc1nc(-c2ccccn2)cs1)c1cccc(-n2cnnn2)c1,?,5.2µM*,5µM*,4.6µM*,7%,-5%
Cc1cc(C)cc(NC(=O)CSc2ccc(-c3cccs3)nn2)c1,?,?,38%,21µM*!,-16%,?
O=C(c1ccc(Cl)cc1)N1CC2(CCCN(Cc3ccc(Cl)cc3)C2)Cc2ccccc21 (configuration not stated),·,·,·,·,3.5µM*,·
COC(=O)[C@@]12CCCN1[C@H](c1ccc(-c3ccc(OC)cc3)c(OC)c1)[C@H]1C(=O)N(C)C(=O)[C@H]12,-19%,?,·,?,?,·
CC1Oc2ccccc2N(Cc2cccc(F)c2)C1=O (configuration not stated),?,-15%,32%,-20%,0%,5%
COc1cccc(NC(=O)CSCn2nnc3c(=O)[nH]c(Cc4ccc(F)cc4)nc32)c1,·,-22%,·,4.1µM*,4%,·
CCOC(=O)C1=C(Nc2ccccc2)O/C(=C/c2ccc(F)cc2)C1=O,·,·,·,·,34%,·
